Bioassay records as filed in PubChem.
A selection: hits, their analogues and other compounds. The true share with any hit is near 1.5%.
WRN helicase inh-1 = blocks human WRN helicase; Q14191; WRN helicase unwinding, fluorescent forked duplex, kinetic; Potency, µM (doses to about 114 µM), inactives show at the highest dose activity change, negative = inhibition, usual class: inhibitors; 360,000 tested, 0.46% active; further: potency means the concentration at half of the fitted maximal effect; on the % scale 0 is the no-effect control and ±100 the full control effect; nearly all actives have a fitted effect of over 55% in size
Target sequence (Q14191 whole entry, looked up): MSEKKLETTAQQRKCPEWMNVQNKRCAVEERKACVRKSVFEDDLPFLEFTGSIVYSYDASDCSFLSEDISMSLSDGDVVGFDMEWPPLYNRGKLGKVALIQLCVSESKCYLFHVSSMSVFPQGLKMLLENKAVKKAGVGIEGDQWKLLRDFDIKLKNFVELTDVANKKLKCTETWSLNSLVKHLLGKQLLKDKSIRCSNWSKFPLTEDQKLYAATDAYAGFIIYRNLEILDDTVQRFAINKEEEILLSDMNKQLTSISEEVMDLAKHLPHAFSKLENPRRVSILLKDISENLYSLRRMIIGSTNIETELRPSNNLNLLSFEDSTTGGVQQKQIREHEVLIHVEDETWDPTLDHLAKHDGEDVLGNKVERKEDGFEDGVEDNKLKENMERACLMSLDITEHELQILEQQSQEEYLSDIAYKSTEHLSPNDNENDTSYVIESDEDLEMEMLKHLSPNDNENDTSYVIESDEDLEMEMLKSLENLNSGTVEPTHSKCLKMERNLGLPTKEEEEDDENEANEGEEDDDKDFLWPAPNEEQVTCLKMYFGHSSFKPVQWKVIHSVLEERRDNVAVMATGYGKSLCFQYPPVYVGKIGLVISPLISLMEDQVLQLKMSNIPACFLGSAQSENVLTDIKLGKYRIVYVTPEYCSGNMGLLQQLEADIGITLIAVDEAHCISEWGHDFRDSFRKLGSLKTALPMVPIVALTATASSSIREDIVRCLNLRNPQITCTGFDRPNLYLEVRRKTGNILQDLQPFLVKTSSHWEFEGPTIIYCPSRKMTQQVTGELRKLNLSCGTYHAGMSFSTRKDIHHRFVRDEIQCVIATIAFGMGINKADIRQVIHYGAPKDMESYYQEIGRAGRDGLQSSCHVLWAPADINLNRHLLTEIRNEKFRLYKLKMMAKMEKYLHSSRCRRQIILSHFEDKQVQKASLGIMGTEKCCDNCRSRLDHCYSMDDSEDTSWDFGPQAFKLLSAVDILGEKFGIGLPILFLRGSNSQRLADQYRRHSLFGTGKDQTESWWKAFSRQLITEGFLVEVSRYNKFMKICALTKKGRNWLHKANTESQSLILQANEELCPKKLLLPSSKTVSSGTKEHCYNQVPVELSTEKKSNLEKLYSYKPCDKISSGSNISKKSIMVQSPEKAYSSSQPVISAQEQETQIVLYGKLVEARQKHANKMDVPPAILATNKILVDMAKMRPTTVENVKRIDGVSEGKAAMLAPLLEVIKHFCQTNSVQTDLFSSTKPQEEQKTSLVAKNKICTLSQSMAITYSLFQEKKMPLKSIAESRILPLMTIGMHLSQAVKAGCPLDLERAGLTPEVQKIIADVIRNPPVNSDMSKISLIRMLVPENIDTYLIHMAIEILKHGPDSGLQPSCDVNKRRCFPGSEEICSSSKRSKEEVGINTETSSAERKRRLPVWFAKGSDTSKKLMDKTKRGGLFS
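Enzyme (20 nM final) and test compound sit together 15 min at room temperature before substrate addition. Substrate is a single-forked duplex oligonucleotide (100 nM) labelled with fluorophore and quencher, with 2 mM ATP; helicase unwinding raises red fluorescence, read kinetically.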
BLM helicase inh-1 = inhibitors of human Bloom syndrome helicase BLM. recombinant BLM DNA unwinding, fluorescence dequenching. Potency, µM (titrated, usually from 56.1 µM), without a hit: top-dose activity change, negative = inhibition, usual class: inhibitors. 350,000 tested, 0.2% active;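 further: potency means the concentration at half of the fitted maximal effect; plate controls were vehicle for no effect and no enzyme for full effect; nearly all actives have a fitted effect of over 35% in size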
PI5P4Ka inh = PI5P4K alpha (human) kinase inhibition | PI5P4Kalpha enzyme, ADP-Glo luminescence, 60 min; hits give low values | max response, % | 330,000 tested, 1.2% active | AID 652105; active means max response of -50% or lower; inconclusive means between -30% and -50%; inactive means -30% or higher; further: value at the top dose of about 77 µM; on the % scale 0 is the no-effect control and ±100 the full control effect
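Enzyme plus substrate dispensed, test compounds pinned in, then ATP (5 microM final) added. After 60 min at RT, ADP-Glo reagent 1 for 45 min and reagent 2 for 30 min preceded luminescence imaging.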
APEX1 inh = APE1 (human) endonuclease inhibition; P27695; recombinant APE1, TAMRA/BHQ-2 abasic DNA cleavage fluorescence; Potency, µM (titrated, usually from 65.8 µM), inactives show at the highest dose activity change, negative = inhibition, hits mostly inhibitors; 350,000 tested, 0.35% active; AID 2517;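 further: potency means the concentration at half of the fitted maximal effect; plate controls were vehicle for no effect and reference inhibitor for full effect; nearly all actives have a fitted effect of over 55% in size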
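APE1 at 0.75 nM final was preincubated with compound 15 min at room temperature, then 50 nM double-stranded THF abasic-site substrate (5'-TAMRA/3'-BHQ-2) was added. Fluorescence (ex 525/em 598 nm) was read kinetically; third-minus-first read gave activity.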
FEN1 inh-1 = blocks human flap endonuclease 1. P39748. Recombinant FEN1 flap cleavage, fluorescence, 15 min. Potency, µM (titrated, usually from 114 µM), for the others: top-dose activity change, negative = inhibition, usual class: inhibitors. 390,000 tested, 0.35% active. AID 588795; further: potency means the concentration at half of the fitted maximal effect; on the % scale 0 is the no-effect control and ±100 the full control effect; nearly all actives have a fitted effect of over 65% in size
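Enzyme 10 nM, 15 min RT preincubation with compound; start with substrate 50 nM final; reads at 0 and 15 min; qHTS titration, four-parameter Hill fit.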
RECQ1 inh = RECQ1 (human) helicase inhibition | P46063 | RECQ1 DNA unwinding, red fluorescence kinetic read | Potency, µM (doses to about 57.3 µM), inactives show at the top dose activity, negative = inhibition, actives largely listed as inhibitors | 240,000 tested, 0.54% active;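 further: potency means the concentration at half of the fitted maximal effect; plate controls were vehicle for no effect and no enzyme for full effect; nearly all actives have a fitted effect of over 30% in size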
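50 nM RECQ1T1 preincubated 15 min with compound in Tris pH 8.0 buffer with MgCl2, DTT, Tween-20 and 2.5 ug/ml poly(dI-dC); started with 200 nM TAMRA/BHQ-2 forked duplex and 2 mM ATP. Unwinding read as fluorescence (525/598 nm), two reads 2 h apart.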
FEN1 inh-2 = confirmation of human FEN1 inhibitors | shares compounds with FEN1 inh-1 | FEN1 flap cleavage, TAMRA/BHQ2 fluorogenic DNA substrate | Potency, µM, actives largely listed as inhibitors | 880 tested, 79% active | AID 720498; further: potency means the concentration at half of the fitted maximal effect; nearly all actives have a fitted effect of over 60% in size
WRN helicase inh-2 = WRN helicase inhibition, cherry-pick retest; shares compounds with WRN helicase inh-1; WRN helicase DNA unwinding, fluorescence kinetic; 610 tested, 63% active; Potency, µM (top dose mostly 57.1 µM), for the others: at the top dose activity, negative = inhibition, most hits filed as inhibitors; further: potency means the concentration at half of the fitted maximal effect; nearly all actives have a fitted effect of over 65% in size
TO displacement = DNA binding via thiazole orange displacement | shares compounds with WRN helicase inh-1 | thiazole orange DNA binding displacement, fluorescence | Potency, µM (titrated, usually from 57.1 µM), without a hit: at the top dose activity change, negative = inhibition, actives largely listed as inhibitors | 610 tested, 10% active | AID 720499;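 further: drop in dye fluorescence marks compound binding to DNA; potency means the concentration at half of the fitted maximal effect; on the % scale 0 is the no-effect control and ±100 the full control effect; nearly all actives have a fitted effect of over 60% in size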
BLM helicase inh-2 = blocks human BLM helicase in WRN counterscreen; shares compounds with WRN helicase inh-1; Recombinant BLM helicase DNA unwinding, red fluorescence; Potency, µM (highest dose often 57.1 µM), without a hit: at the highest dose activity change, negative = inhibition, hits mostly inhibitors; 610 tested, 60% active; AID 720503; further: potency means the concentration at half of the fitted maximal effect; nearly all actives have a fitted effect of over 60% in size
Starred values were filed as active, the others as inactive; i = inactive; ? = inconclusive; . = no result given; [ ] = another dose, or the depositor's remark. Unless noted, the call rests on the fitted dose curve; in most records, active means well fitted curve in the direction sought with a large enough effect; inconclusive means small, poorly fitted or top-dose-only effect, or another doubt; inactive means no such curve, though single readings can be large; an effect the other way counts as inactive or inconclusive.

SMILES	WRN helicase inh-1	BLM helicase inh-1	PI5P4Ka inh	APEX1 inh	FEN1 inh-1	RECQ1 inh	FEN1 inh-2	others
CC1=C(C(=O)Nc2ccccc2)C(c2ccc[nH]2)n2ncnc2N1 (configuration not stated)	.	-30%	.	-39%	?	.	76*	WRN helicase inh-2=7.6µM*;TO displacement=?;BLM helicase inh-2=1.1µM*
CCc1ccc(N=C2NC(=O)/C(=C/c3cc(Br)c(OCC(=O)O)c(OC)c3)S2)cc1	?	-5%	-97*	-20%	50µM*	.	76*	WRN helicase inh-2=22µM*;TO displacement=-4%;BLM helicase inh-2=24µM*
c1cnc(N2CCN(c3ncc4c(n3)CCNC4)CC2)nc1	.	15%	.	.	8%	.	15*	WRN helicase inh-2=22µM*;TO displacement=?;BLM helicase inh-2=?
O=C1C=C(NCCc2cc(Br)c(O)c(Br)c2)C(=O)c2ncccc21	25µM*	.	-74*	.	45µM*	.	60*	WRN helicase inh-2=22µM*;TO displacement=?;BLM helicase inh-2=19µM*
Cc1cc(C)c2c(=N)c3ccccc3n(CCCCCCCCn3c4ccccc4c(=N)c4c(C)cc(C)nc43)c2n1	50µM*	.	-67*	.	7.1µM*	.	5.4*
CCn1nc(C(=O)OCC(=O)Nc2ncc(Cl)c(C)c2Cl)c2ccccc2c1=O	?	-21%	?	0%	-7%	-15%	.	WRN helicase inh-2=-29%;TO displacement=-12%;BLM helicase inh-2=?
O=C(N/N=C/c1ccncc1)c1cccc(S(=O)(=O)Nc2ccc(Cl)cc2)c1	22µM*	?	-5	15%	?	i	67*	WRN helicase inh-2=14µM*;TO displacement=31%;BLM helicase inh-2=12µM*
CC1=C(C(=O)Nc2ccc(C)cc2C)C(c2ccc([N+](=O)[O-])cc2)n2ncc(C(=O)Nc3ccc(F)cc3)c2N1 (configuration not stated)	.	0%	.	.	-4%	.	.
C[C@H]1Cc2c(COc3ccccc3)nc3c(c2CO1)CN(S(=O)(=O)c1ccc2c(c1)OCCN2C)CC3	.	1%[12.4 µM]	.	17%[12.4 µM]	.	i[11.5 µM]	.
COc1cc([N+](=O)[O-])cc(/C=C2/SC(=S)N(Cc3ccccc3)C2=O)c1O	2.7µM*	?	-71*	-21%	16µM*	.	21*	WRN helicase inh-2=7.6µM*;TO displacement=14µM*;BLM helicase inh-2=5.4µM*
CC(C)(C)OC(=O)NCCOCCOCCOc1ccc(-c2no[n+]([O-])c2C#N)cc1	.	.	.	-2%	.	.	.
CC1C(=O)N2CCCc3cc(S(=O)(=O)Nc4ccc(Br)cc4F)cc1c32 (configuration not stated)	.	-3%	.	.	-13%	.	.
CCc1n[nH]c(=S)n1/N=C/c1cccc2ccccc12	-15%	2%	1	7%	6%	.	.
COc1ccc(-c2nn(C)c3sc(C(=O)NCCN(C)C)cc23)cc1OC	?	1%	5	-40%	18µM*	.	30*
O=C1CC(c2ccc(O)c(O)c2)Oc2c1ccc(O)c2O (configuration not stated)	3.2µM*	4µM*	-86*	0.13µM*	3.5µM*	1.6µM*	34*	WRN helicase inh-2=1.1µM*;TO displacement=?;BLM helicase inh-2=0.96µM*
O=C(O)CSc1cc(NS(=O)(=O)c2ccc(Cl)cc2)c2ccccc2c1O	13µM*	25µM*	-55*	60%	35µM*	.	76*	WRN helicase inh-2=?;TO displacement=-12%;BLM helicase inh-2=?
COc1cc(OC)c(NC(=O)CC(c2cccs2)N2Cc3ccccc3C2=O)cc1Cl (configuration not stated)	.	-3%	.	.	-3%	.	.
CSc1ccccc1NC(=O)Cn1nc([N+](=O)[O-])cc1C	-1%	-2%	3	6%	4%	-4%	.
O=C(O)c1ccc(-n2cccc2/C=C2\SC(=O)N(Cc3ccc(Cl)cc3)C2=O)cc1	.	.	.	.	.	.	76*	WRN helicase inh-2=9.6µM*;TO displacement=-28%;BLM helicase inh-2=8.6µM*
O=C(O)CN1C(=O)/C(=C/c2ccc(N3CCCCC3)o2)SC1=S	4.7µM*	-3%	?	1%	45µM*	-3%	48*	WRN helicase inh-2=24µM*;TO displacement=43%;BLM helicase inh-2=24µM*
Cc1ccc(NS(=O)(=O)c2cc(C(=O)N3CCc4ccccc4C3)ccc2Cl)cc1	-12%	-10%	.	-4%	6%	?	.
COC(=O)c1sc(NC(=O)c2ccc(Cn3cc(Cl)cn3)o2)c(C#N)c1C	?	-7%	?	2%	-12%	-17%	.	WRN helicase inh-2=-19%;TO displacement=-25%;BLM helicase inh-2=?
Cc1c(C)n(Cc2ccc(F)cc2)c2ccc(C(=O)Nc3ccc(Cl)cc3)cc12	.	-4%	.	.	-3%	.	.
Cc1cc(=O)n2nc(-c3ccccc3)sc2n1	-6%	6%	-10	24%	1%	-9%	.
ClC(Cl)(c1nnnn1-c1ccccc1)c1nnnn1-c1ccccc1	6.3µM*	-5%	?	1%	50µM*	3%	.	WRN helicase inh-2=?;TO displacement=2%;BLM helicase inh-2=?
SMILES	WRN helicase inh-1	BLM helicase inh-1	PI5P4Ka inh	APEX1 inh	FEN1 inh-1	RECQ1 inh	FEN1 inh-2	others
CC(OC(=O)/C(C#N)=C/c1ccc(N(C)C)cc1)C(=O)N(C)Cc1ccccc1 (configuration not stated)	45µM*	-3%	1	-7%	?	.	76*	WRN helicase inh-2=24µM*;TO displacement=74%;BLM helicase inh-2=22µM*
CC1=NN(c2ccccc2)C(=O)/C1=C/C=C/c1ccccc1	-16%[11.6 µM]	-11%	7	-1%	-19%	-7%	.
COc1ccc(NC(=O)c2c(NCc3ccc(C)o3)sc3c2CCC(C)C3)c(OC)c1 (configuration not stated)	.	-10%	.	.	-27%	.	.
CCc1ccc(NC(=O)c2cc(=O)c3ccc(C)c(C)c3o2)cc1	.	1%	.	.	2%	.	.
CC(=O)N(\C=C/C=C/C=C1\Sc2ccccc2C1=O)c1ccccc1	?	?	-66*	?	?	?	?
O=C1ON=C(c2ccc([N+](=O)[O-])cc2)/C1=C/c1ccccc1O	?	-2%	?	2%	9%	.	.	WRN helicase inh-2=-29%;TO displacement=-7%;BLM helicase inh-2=-28%
Nc1ccc(-c2nc3ccccc3o2)cc1	4%	1%	-2	73%	3%	.	.
Cc1[nH]c2ccccc2c1/C=C/c1cc[n+](C)cc1	-21%[57.1 µM]	9%	-2	3%	?	-17%	?
COc1ccc(C(=O)Nc2nc3c(s2)Cc2cc(OC)ccc2-3)cc1	-15%	?	-17	?	-25%	17%	.
COc1ccccc1N1C(=N)S/C(=C\c2ccc(-c3ccccc3C(=O)O)o2)C1=O	28µM*	2%	?	28µM*	45µM*	?	?
